SMILES strings stand for the structures.

The inhibition is the change of the read-out against control, counted positive when it falls.

Assay [1] addresses T1, Tyrosine-protein kinase ITK/TSK (Homo sapiens) (UniProt Q08881).
T1 sequence (whole entry): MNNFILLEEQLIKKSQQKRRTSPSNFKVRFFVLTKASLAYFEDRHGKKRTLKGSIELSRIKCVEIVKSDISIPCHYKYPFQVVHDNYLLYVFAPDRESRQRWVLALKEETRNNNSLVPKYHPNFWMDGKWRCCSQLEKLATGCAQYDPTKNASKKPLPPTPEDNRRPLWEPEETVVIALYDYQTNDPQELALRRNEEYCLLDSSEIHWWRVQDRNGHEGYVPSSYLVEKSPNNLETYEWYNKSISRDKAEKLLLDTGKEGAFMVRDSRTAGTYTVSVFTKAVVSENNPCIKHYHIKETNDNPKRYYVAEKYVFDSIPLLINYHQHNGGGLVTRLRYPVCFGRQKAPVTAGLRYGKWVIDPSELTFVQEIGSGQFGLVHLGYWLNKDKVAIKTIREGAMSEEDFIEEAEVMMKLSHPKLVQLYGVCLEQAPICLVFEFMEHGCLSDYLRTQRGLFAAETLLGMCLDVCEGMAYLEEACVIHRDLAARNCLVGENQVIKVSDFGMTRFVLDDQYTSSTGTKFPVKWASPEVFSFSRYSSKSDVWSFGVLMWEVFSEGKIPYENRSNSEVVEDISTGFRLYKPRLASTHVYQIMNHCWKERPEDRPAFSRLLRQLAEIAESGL
The conditions noted are these: at 1 µM.

Assay [2] addresses Tyrosine-protein kinase JAK1 (Homo sapiens) (UniProt P23458). The conditions noted are these: at 0.1 µM.
The target is the same in assay [3]. The following applies: at 1 µM.
For assay [4], the target named is Tyrosine-protein kinase JAK2 (Homo sapiens) (UniProt O60674). The conditions noted are these: at 0.1 µM.
For assay [5] the target is unchanged. The following applies: at 1 µM.
Assay [6] deals with T2, Tyrosine-protein kinase JAK3 (Homo sapiens) (UniProt P52333).
T2 sequence (whole entry): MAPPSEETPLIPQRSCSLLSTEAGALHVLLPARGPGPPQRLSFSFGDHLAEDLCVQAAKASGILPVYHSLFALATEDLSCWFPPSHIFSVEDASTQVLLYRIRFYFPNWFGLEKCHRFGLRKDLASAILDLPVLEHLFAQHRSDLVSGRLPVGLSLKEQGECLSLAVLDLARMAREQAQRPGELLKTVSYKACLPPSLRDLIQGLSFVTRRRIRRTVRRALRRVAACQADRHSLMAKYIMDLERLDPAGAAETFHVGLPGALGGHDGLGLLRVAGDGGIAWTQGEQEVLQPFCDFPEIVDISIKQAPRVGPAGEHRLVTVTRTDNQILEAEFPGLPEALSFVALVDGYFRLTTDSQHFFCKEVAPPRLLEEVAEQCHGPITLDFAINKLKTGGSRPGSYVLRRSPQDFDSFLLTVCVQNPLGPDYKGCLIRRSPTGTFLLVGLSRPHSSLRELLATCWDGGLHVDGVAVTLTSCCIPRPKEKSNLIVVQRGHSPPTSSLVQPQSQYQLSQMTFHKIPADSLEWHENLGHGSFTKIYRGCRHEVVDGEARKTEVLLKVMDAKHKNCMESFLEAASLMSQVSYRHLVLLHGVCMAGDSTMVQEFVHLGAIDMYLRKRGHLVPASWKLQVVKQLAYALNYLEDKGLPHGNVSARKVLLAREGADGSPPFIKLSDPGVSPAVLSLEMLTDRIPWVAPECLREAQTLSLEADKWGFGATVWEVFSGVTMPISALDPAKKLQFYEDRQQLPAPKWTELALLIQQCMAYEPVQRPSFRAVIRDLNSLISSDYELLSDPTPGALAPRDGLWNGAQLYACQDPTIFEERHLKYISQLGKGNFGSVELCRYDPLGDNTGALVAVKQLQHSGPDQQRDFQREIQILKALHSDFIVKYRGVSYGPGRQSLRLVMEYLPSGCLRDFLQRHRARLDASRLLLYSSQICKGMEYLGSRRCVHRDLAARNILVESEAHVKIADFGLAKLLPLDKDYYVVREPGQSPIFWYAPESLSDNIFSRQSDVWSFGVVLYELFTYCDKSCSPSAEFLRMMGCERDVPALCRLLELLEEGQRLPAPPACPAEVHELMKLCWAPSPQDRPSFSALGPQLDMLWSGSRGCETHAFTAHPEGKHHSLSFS
The conditions noted are these: at 0.1 µM.

Assay [7] deals with T2, Tyrosine-protein kinase JAK3 (Homo sapiens). The conditions noted are these: at 1 µM.
For assay [8], the target named is Vascular endothelial growth factor receptor 2 (Homo sapiens) (UniProt P35968). The following applies: at 0.1 µM.
Assay [9] has the same target. The following applies: at 1 µM.
Assay [10] deals with Mast/stem cell growth factor receptor Kit (Homo sapiens) (UniProt P10721). The following applies: at 0.1 µM.
For assay [11] the target is unchanged. The conditions noted are these: at 1 µM.
The test system of assay [12] is Mast/stem cell growth factor receptor Kit (Homo sapiens), P10721 [D816V]. The following applies: at 0.1 µM.
Assay [13] has the same test system. The conditions noted are these: at 1 µM.
The test system of assay [14] is Mast/stem cell growth factor receptor Kit (Homo sapiens), P10721 [T670I]. The following applies: at 0.1 µM.
For assay [15] the test system is unchanged. The following applies: at 1 µM.
Assay [16] relates to Mast/stem cell growth factor receptor Kit (Homo sapiens), P10721 [V560G]. The following applies: at 0.1 µM.
Assay [17] has the same test system. The following applies: at 1 µM.
In assay [18] the target is Tyrosine-protein kinase Lck (Homo sapiens) (UniProt P06239). The following applies: at 0.1 µM.
Assay [19] has the same target. The following applies: at 1 µM.
Assay [20] has as its target Leukocyte tyrosine kinase receptor (Homo sapiens) (UniProt P29376). The following applies: at 0.1 µM.

Vascular endothelial growth factor receptor 2 (Homo sapiens), sequence (P35968 whole entry): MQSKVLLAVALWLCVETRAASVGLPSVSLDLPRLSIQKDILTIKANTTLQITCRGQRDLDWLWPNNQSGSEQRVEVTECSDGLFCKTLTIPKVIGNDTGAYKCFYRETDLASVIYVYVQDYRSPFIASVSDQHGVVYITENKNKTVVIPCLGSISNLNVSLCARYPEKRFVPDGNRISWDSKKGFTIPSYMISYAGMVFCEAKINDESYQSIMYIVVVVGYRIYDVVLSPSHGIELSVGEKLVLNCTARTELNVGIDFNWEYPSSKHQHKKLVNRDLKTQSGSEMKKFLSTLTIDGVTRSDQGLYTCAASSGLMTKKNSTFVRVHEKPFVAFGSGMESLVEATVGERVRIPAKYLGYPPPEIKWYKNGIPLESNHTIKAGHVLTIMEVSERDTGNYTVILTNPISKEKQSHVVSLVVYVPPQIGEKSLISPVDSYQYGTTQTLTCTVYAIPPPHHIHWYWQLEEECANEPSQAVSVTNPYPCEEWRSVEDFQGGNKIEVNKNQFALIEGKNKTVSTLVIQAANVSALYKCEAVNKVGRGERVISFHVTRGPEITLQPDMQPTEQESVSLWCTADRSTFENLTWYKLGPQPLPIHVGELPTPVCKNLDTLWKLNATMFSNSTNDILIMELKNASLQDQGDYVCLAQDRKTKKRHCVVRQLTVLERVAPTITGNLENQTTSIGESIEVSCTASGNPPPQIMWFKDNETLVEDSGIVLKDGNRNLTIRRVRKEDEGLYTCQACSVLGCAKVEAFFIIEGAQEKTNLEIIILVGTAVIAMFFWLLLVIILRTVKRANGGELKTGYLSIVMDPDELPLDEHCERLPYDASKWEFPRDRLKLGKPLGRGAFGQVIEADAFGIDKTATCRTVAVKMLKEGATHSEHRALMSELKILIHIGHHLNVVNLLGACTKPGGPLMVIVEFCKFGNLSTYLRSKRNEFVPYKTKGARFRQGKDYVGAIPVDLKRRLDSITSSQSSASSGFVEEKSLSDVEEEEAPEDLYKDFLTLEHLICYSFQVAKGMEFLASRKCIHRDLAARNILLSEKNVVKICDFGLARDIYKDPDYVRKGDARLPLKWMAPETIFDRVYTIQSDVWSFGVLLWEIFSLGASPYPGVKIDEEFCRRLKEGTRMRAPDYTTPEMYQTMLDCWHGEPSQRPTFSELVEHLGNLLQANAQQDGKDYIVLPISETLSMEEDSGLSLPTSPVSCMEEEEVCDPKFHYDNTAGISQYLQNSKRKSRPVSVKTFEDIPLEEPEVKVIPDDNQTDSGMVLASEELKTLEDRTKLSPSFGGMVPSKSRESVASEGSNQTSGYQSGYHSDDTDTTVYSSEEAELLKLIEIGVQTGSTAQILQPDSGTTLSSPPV
Mast/stem cell growth factor receptor Kit (Homo sapiens), P10721 [T670I], sequence (P10721 whole entry T670I): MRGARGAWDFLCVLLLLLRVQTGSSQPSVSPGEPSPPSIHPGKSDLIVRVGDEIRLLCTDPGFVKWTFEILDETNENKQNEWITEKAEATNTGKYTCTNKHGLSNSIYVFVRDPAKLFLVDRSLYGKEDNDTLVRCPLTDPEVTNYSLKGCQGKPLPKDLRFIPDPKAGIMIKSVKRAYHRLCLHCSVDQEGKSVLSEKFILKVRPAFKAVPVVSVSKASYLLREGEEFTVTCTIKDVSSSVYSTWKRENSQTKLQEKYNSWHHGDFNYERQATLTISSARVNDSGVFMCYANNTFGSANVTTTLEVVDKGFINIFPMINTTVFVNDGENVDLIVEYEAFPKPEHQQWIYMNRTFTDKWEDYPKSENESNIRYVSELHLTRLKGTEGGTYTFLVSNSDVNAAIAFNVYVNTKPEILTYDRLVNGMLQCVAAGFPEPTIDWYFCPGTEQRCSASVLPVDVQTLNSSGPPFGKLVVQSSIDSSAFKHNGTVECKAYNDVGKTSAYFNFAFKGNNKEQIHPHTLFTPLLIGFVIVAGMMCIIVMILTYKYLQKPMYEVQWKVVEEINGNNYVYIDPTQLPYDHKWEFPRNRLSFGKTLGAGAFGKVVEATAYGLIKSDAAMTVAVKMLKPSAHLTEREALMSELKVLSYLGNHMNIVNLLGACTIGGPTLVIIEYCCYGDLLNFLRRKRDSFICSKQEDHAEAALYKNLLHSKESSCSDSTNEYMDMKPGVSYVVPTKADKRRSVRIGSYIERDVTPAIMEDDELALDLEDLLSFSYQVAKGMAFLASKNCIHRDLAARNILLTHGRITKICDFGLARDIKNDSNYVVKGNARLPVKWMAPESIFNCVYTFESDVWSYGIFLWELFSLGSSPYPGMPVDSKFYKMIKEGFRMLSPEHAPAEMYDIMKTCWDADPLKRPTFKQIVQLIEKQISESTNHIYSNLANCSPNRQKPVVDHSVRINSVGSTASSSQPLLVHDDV
Mast/stem cell growth factor receptor Kit (Homo sapiens), sequence (P10721 whole entry): as the sequence (P10721 whole entry T670I) above, with I670T counted along it
Tyrosine-protein kinase JAK2 (Homo sapiens), sequence (O60674 whole entry): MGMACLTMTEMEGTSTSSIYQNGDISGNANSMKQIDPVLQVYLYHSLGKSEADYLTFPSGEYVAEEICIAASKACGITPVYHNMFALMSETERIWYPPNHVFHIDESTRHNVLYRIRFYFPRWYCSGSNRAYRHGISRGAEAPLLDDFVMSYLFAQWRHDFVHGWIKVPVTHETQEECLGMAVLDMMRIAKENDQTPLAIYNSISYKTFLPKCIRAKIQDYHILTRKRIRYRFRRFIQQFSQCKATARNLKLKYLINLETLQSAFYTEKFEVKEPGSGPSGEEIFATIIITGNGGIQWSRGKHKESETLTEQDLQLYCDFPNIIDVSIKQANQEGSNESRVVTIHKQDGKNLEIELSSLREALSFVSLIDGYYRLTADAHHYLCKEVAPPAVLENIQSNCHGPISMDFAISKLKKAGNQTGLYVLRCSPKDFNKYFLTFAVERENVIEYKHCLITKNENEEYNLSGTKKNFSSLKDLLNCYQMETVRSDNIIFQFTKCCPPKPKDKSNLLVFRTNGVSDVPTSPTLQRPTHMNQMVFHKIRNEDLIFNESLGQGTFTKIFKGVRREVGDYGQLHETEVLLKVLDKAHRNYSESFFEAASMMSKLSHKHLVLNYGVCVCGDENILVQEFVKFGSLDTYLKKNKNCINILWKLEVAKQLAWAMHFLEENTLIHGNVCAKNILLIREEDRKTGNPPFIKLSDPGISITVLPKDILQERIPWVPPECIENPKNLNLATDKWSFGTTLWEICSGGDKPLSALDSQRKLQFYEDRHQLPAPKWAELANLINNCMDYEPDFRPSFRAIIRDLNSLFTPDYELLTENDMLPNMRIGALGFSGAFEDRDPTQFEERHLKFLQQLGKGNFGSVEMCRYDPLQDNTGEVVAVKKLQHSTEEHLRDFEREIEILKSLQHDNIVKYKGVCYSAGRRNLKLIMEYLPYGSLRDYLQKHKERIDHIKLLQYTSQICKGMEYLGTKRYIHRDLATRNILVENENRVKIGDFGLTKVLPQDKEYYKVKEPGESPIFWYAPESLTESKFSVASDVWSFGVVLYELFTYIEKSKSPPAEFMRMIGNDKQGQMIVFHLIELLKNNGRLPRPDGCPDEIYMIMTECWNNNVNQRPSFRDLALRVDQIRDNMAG
Mast/stem cell growth factor receptor Kit (Homo sapiens), P10721 [V560G], sequence (P10721 whole entry V560G): as the sequence (P10721 whole entry T670I) above, with V560G, I670T counted along it
Leukocyte tyrosine kinase receptor (Homo sapiens), sequence (P29376 whole entry): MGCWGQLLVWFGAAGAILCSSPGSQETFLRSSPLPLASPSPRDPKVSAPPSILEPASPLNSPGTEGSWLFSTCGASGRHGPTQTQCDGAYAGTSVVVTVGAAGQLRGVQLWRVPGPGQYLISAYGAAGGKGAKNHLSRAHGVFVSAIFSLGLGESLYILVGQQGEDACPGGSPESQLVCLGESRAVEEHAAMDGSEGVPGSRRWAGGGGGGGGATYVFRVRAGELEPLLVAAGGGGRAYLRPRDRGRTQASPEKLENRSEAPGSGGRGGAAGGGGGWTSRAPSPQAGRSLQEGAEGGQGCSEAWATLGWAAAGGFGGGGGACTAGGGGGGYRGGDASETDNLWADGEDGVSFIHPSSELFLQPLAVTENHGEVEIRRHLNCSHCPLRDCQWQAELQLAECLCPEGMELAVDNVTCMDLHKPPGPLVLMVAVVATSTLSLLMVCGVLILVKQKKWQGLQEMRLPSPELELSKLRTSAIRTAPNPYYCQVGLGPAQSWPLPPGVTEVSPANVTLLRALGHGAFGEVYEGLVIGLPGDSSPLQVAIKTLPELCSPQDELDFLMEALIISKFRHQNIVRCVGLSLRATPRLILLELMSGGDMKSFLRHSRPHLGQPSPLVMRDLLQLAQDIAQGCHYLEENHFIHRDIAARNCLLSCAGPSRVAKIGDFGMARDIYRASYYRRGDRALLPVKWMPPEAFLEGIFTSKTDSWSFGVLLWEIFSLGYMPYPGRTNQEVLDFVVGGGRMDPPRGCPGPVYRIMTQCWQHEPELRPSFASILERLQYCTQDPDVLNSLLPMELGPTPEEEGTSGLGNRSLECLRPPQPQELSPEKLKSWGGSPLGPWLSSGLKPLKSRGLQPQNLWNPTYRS
Mast/stem cell growth factor receptor Kit (Homo sapiens), P10721 [D816V], sequence (P10721 whole entry D816V): as the sequence (P10721 whole entry T670I) above, with I670T, D816V counted along it
Tyrosine-protein kinase Lck (Homo sapiens), sequence (P06239 2-509 limits assumed): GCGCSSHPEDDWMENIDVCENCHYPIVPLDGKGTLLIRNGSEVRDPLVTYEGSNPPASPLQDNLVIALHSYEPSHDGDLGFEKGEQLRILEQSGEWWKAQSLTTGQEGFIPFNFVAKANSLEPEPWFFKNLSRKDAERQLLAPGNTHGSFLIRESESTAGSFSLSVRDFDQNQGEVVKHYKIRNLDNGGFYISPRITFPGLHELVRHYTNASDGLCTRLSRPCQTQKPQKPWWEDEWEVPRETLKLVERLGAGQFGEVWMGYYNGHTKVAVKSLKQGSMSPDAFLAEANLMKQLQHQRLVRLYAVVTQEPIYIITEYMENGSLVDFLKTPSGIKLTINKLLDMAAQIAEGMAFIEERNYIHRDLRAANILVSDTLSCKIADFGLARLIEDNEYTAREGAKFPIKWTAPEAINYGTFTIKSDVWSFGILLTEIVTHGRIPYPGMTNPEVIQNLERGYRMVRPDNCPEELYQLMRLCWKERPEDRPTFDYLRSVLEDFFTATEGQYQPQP

Take `CN(c1ccc(NC(=O)Nc2ccc(OC(F)(F)F)cc2)cc1)c1ccnc(Nc2cccc(S(N)(=O)=O)c2)n1`: the inhibition in assay [1] was 67.3%; in assay [2] it was 2.28%; in assay [3], 12.8%; in assay [4], 0.3%; in assay [5], 1.31%; in [6], -2.38%. The inhibition in [7] was -1.69%; in assay [8] it was 78.8%; in [9], 99.6%; in assay [10], 37.5%; in assay [11], 95.3%; in assay [12] it was 3.73%. Further, the inhibition in [13] stood at 2.45%; in assay [14], 22.9%; in assay [15] it was 89.9%; in assay [16] it was 37.6%; in [17], 93.4%; in [18] it was 33.7%. The inhibition was determined as 80.1% in assay [19] and 2.69% in [20].
Consider `ON=C1CCc2cc(-c3nc(C4CCNCC4)[nH]c3-c3ccncc3)ccc21`, for which the inhibition in assay [1] was 0.87%; in [2], -0.79%; in [3] it was 0.05%; in [4], -0.01%; in assay [5] it was 0.28%; in [6] it was -1.58%. Moreover, the inhibition in assay [7] was 3.17%; in assay [8], 1.06%; in [9] it was 4.49%; in [10] it was -3%; in [11] it was -4.25%; in assay [12], 2.66%. The inhibition in assay [13] was 5.8%; in assay [14], -0.79%; in [15], -1.23%; in assay [16], -2.31%; in assay [17], -1.75%; in [18] it was 0.93%. In addition, the inhibition in [19] was 6.86%; in assay [20], 1.01%.
For `N#Cc1cccc(Nc2nccc(-c3cnn4ncccc34)n2)c1`, the inhibition in assay [1] is 21.1%; in [2], 2.54%; in assay [3] it was 14.9%; in assay [4], 2.15%; in assay [5] it was 22.1%; in assay [6] it was 5.73%. In addition, the inhibition is 36.2% in assay [7]; 12.1% in [8]; 43.9% in assay [9]; 78.3% in assay [10]; 100% in [11]; 4.4% in assay [12]. Moreover, the inhibition is 9.63% in assay [13]; 32.2% in [14]; 88.5% in [15]; 24.4% in [16]; 71.6% in assay [17]; 4.61% in assay [18]. Besides, the figures for the inhibition in assay [19] and in assay [20] were 18.3% and 6.31%, respectively.
For `CC(C)c1ccc(Nc2nccc(-c3cnn4ncccc34)n2)cc1`, the inhibition in assay [1] is 1.41%; in assay [2], 2.68%; in assay [3], 8.98%; in assay [4] it was 2.04%; in assay [5] it was 8.72%; in assay [6], 0.01%. The inhibition in assay [7] was 6.19%; in [8] it was 5.7%; in [9] it was 14.6%; in assay [10] it was 68.6%; in assay [11], 95.5%; in assay [12] it was 2.6%. In addition, the inhibition in assay [13] stood at 4.42%; in assay [14], 19.5%; in assay [15], 81.3%; in [16] it was 17.7%; in [17], 64%; in [18], 1.2%. In addition, the inhibition in assay [19] was found to be 3.47%; in assay [20], 2.91%.
In the case of `Cc1ccc(Nc2ccnc(Nc3cccc(C(N)=O)c3)n2)cc1O`, the inhibition in [1] is 0.3%; in [2], 5.16%; in [3], 32.7%; in assay [4], 5.29%; in assay [5], 45.8%; in assay [6], -4.07%. Moreover, the inhibition was 14% in assay [7]; 76.9% in assay [8]; 90.7% in assay [9]; 8.57% in [10]; 42.7% in assay [11]; 14.9% in assay [12]. Moreover, the inhibition in assay [13] came to 54.3%; in [14] it was 2.19%; in assay [15], 5.43%; in assay [16], 3.09%; in [17] it was 21.1%; in [18], 29.2%. Further, the inhibition amounted to 72.2% in [19] and 4.36% in [20].
`Cc1cc(Cl)cc2c1NC(=O)C2=NNc1ccc(S(N)(=O)=O)cc1`: the inhibition in assay [1] was 1.14%; in assay [2], 2.03%; in assay [3] it was 12.7%; in assay [4], -0.3%; in [5], 0.42%; in [6] it was -0.31%. In addition, the inhibition in assay [7] was 0.84%; in assay [8] it was 1.84%; in assay [9] it was 4.19%; in assay [11], 12.9%; in assay [12], 4.18%; in assay [13] it was -3.52%. Moreover, the inhibition was 2.4% in [14]; 3.29% in [15]; 2.2% in [16]; 7.35% in assay [17]; 1.9% in assay [18]; 1.89% in [19]. The inhibition in [20] came to 2.82%.
`Cc1cc(-c2ccccn2)cc(C)c1/C=C/c1cncc(-c2nn[nH]n2)c1`: the inhibition in assay [1] turned out to be 0.66%; in assay [2], 4.47%; in [3], 3.3%; in assay [4] it was 2.08%; in assay [5], 2.43%; in assay [6] it was 0.16%. Moreover, the inhibition in [7] worked out at 0.72%; in assay [8], 3.45%; in [9] it was 14.2%; in assay [10], 4.89%; in assay [11], 6.45%; in assay [12] it was 0.82%. In addition, the inhibition in assay [13] was -1.39%; in assay [14], 5.04%; in assay [15], 0.22%; in [16] it was -3.07%; in [17], -1.86%; in assay [18] it was 4.47%. Also, the inhibition in assay [19] stood at 12.1%; in assay [20], 4.42%.

For the origin of these results see ChEMBL document CHEMBL1961873, “Compounds: GSK PKIS; Assays: Nanosyn kinase panel” (2012).
